In all, about 5,500 compounds went through this assay and about 2,000 (36%) were called active. Roughly 18% stayed inconclusive and do not appear here. Cut-off read from the data, not from the text of the source: active = normalized growth mostly below about 0.91 (no sharp cut-off); inconclusive = no clear call, values can overlap the other calls; inactive = mostly above about 0.92. The list shows a part of the results.
Experiment: chemical genetic growth profiling, strain panel (AID 1159580);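 note: tested at 20 µM; growth read once vehicle control cultures reached saturation at 30 °C; 1 = growth at the plate median or of vehicle wells; lower values mean less growth of the strain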
Details: growth OD

Measured: normalized growth

CC1(C)C(O)CC(O)C2(C)C1CC(O)C1(C)C2CCC2(C)C(c3ccoc3)OC(=O)C3OC321 (stereo not drawn)
inactive: S. cerevisiae deletion strains, locus YAL021C, strain ccr4, active compounds read low 0.989 | S. cerevisiae deletion strains, locus YAL026C, strain drs2, active compounds read low 0.983 | S. cerevisiae deletion strains, locus YAL030W, strain snc1, active compounds read low 0.998 | S. cerevisiae deletion strains, locus YBL061C, strain skt5, active compounds read low 1.01 | S. cerevisiae deletion strains, locus YBR009C, strain hhf1, active compounds read low 0.999 | S. cerevisiae deletion strains, locus YBR021W, strain FUR4, active compounds read low 0.974 | S. cerevisiae deletion strains, locus YBR023C, strain chs3, active compounds read low 0.997 | S. cerevisiae deletion strains, locus YBR171W, strain sec66, active compounds read low 0.988 | S. cerevisiae deletion strains, locus YBR229C, strain ROT2, active compounds read low 1.01 | S. cerevisiae deletion strains, locus YBR231C, strain swc5, active compounds read low 0.999 | S. cerevisiae deletion strains, locus YBR279W, strain paf1, active compounds read low 0.992 | S. cerevisiae deletion strains, locus YCL011C, strain gbp2, active compounds read low 0.976 | S. cerevisiae deletion strains, locus YCL016C, strain dcc1, active compounds read low 0.985 | S. cerevisiae deletion strains, locus YCL029C, strain bik1, active compounds read low 1.01 | S. cerevisiae deletion strains, locus YCL061C, strain MRC1, active compounds read low 1.01 | S. cerevisiae deletion strains, locus YCL069W, strain vba3, active compounds read low 1 | S. cerevisiae deletion strains, locus YCR088W, strain abp1, active compounds read low 0.988 | S. cerevisiae deletion strains, locus YDL005C, strain med2, active compounds read low 0.974 | S. cerevisiae deletion strains, locus YDL035C, strain GPR1, active compounds read low 1.02 | S. cerevisiae deletion strains, locus YDL040C, strain nat1, active compounds read low 0.991 | S. cerevisiae deletion strains, locus YDL074C, strain BRE1, active compounds read low 0.998 | S. cerevisiae deletion strains, locus YDL101C, strain DUN1, active compounds read low 1.02 | S. cerevisiae deletion strains, locus YDL185W, strain tfp1, active compounds read low 1.03 | S. cerevisiae deletion strains, locus YDL192W, strain arf1, active compounds read low 1.02 | S. cerevisiae deletion strains, locus YDR001C, strain nth1, active compounds read low 0.994 | S. cerevisiae deletion strains, locus YDR069C, strain doa4, active compounds read low 0.98 | S. cerevisiae deletion strains, locus YDR101C, strain arx1, active compounds read low 1.01 | S. cerevisiae deletion strains, locus YDR137W, strain rgp1, active compounds read low 0.988 | S. cerevisiae deletion strains, locus YDR150W, strain NUM1, active compounds read low 0.998 | S. cerevisiae deletion strains, locus YDR159W, strain sac3, active compounds read low 1.01 | S. cerevisiae deletion strains, locus YDR162C, strain NBP2, active compounds read low 1.01 | S. cerevisiae deletion strains, locus YDR195W, strain ref2 0.953 | S. cerevisiae deletion strains, locus YDR297W, strain sur2, active compounds read low 0.986 | S. cerevisiae deletion strains, locus YDR318W, strain mcm21, active compounds read low 1.03 | S. cerevisiae deletion strains, locus YDR334W, strain swr1, active compounds read low 0.985 | S. cerevisiae deletion strains, locus YDR335W, strain msn5, active compounds read low 0.987 | S. cerevisiae deletion strains, locus YDR388W, active compounds read low 1.02 | S. cerevisiae deletion strains, locus YDR392W, strain spt3, active compounds read low 1.02 | S. cerevisiae deletion strains, locus YDR502C, strain sam2, active compounds read low 1.02 | S. cerevisiae deletion strains, locus YEL003W, strain gim4, active compounds read low 1.01 | S. cerevisiae deletion strains, locus YEL037C, strain rad23, active compounds read low 0.987 | S. cerevisiae deletion strains, locus YEL061C, strain CIN8 (second series), active compounds read low 0.989 | S. cerevisiae deletion strains, locus YEL061C, strain CIN8, active compounds read low 0.998 | S. cerevisiae deletion strains, locus YER015W, strain faa2, active compounds read low 0.994 | S. cerevisiae deletion strains, locus YER016W, strain bim1, active compounds read low 0.999 | S. cerevisiae deletion strains, locus YER110C, active compounds read low 1.04 | S. cerevisiae deletion strains, locus YER111C, strain swi4, active compounds read low 0.98 | S. cerevisiae deletion strains, locus YER155C, strain BEM2 (second series), active compounds read low 1.01 | S. cerevisiae deletion strains, locus YER155C, strain BEM2, active compounds read low 0.99 | S. cerevisiae deletion strains, locus YER167W, strain BCK2, active compounds read low 1 | S. cerevisiae deletion strains, locus YFR010W, strain ubp6, active compounds read low 1.01 | S. cerevisiae deletion strains, locus YGL078C, strain dbp3, active compounds read low 1.03 | S. cerevisiae deletion strains, locus YGL086W, strain mad1, active compounds read low 1 | S. cerevisiae deletion strains, locus YGL167C, strain pmr1, active compounds read low 0.994 | S. cerevisiae deletion strains, locus YGL173C, strain kem1, active compounds read low 0.985 | S. cerevisiae deletion strains, locus YGL227W, strain vid30, active compounds read low 0.983 | S. cerevisiae deletion strains, locus YGL240W, strain doc1, active compounds read low 1.02 | S. cerevisiae deletion strains, locus YGL248W, strain PDE1, active compounds read low 1.01 | S. cerevisiae deletion strains, locus YGL253W, strain hxk2, active compounds read low 0.962 | S. cerevisiae deletion strains, locus YGR078C, strain PAC10, active compounds read low 1.01 | S. cerevisiae deletion strains, locus YGR135W, strain pre9, active compounds read low 1.03 | S. cerevisiae deletion strains, locus YGR229C, strain SMI1, active compounds read low 1 | S. cerevisiae deletion strains, locus YGR252W, strain gcn5, active compounds read low 1.01 | S. cerevisiae deletion strains, locus YHR013C, strain ard1, active compounds read low 0.959 | S. cerevisiae deletion strains, locus YHR027C, strain rpn1, active compounds read low 1 | S. cerevisiae deletion strains, locus YHR030C, strain SLT2, active compounds read low 1.01 | S. cerevisiae deletion strains, locus YHR079C, strain IRE1 (second series), active compounds read low 1.02 | S. cerevisiae deletion strains, locus YHR094C, strain hxt1, active compounds read low 1.02 | S. cerevisiae deletion strains, locus YHR129C, strain ARP1, active compounds read low 0.999 | S. cerevisiae deletion strains, locus YHR142W, strain chs7, active compounds read low 0.972 | S. cerevisiae deletion strains, locus YHR200W, strain rpn10, active compounds read low 1.01 | S. cerevisiae deletion strains, locus YIL066C, strain RNR3, active compounds read low 1.02 | S. cerevisiae deletion strains, locus YIL073C, strain SPO22, active compounds read low 1.08 | S. cerevisiae deletion strains, locus YIL125W, strain kgd1, active compounds read low 1.01 | S. cerevisiae deletion strains, locus YIR030C, strain dcg1, active compounds read low 1.02 | S. cerevisiae deletion strains, locus YJL092W, strain hpr5, active compounds read low 0.997 | S. cerevisiae deletion strains, locus YJL095W, strain BCK1 (second series), active compounds read low 0.983 | S. cerevisiae deletion strains, locus YJL095W, strain BCK1, active compounds read low 1 | S. cerevisiae deletion strains, locus YJL115W, strain asf1, active compounds read low 1 | S. cerevisiae deletion strains, locus YJL129C, strain trk1, active compounds read low 0.959 | S. cerevisiae deletion strains, locus YJL134W, strain LCB3, active compounds read low 0.996 | S. cerevisiae deletion strains, locus YJL154C, strain vps35, active compounds read low 0.991 | S. cerevisiae deletion strains, locus YJL164C, strain tpk1, active compounds read low 0.989 | S. cerevisiae deletion strains, locus YJL166W, strain qcr8, active compounds read low 0.982 | S. cerevisiae deletion strains, locus YJL168C, strain set2, active compounds read low 1.01 | S. cerevisiae deletion strains, locus YJL187C, strain SWE1 (second series), active compounds read low 1.01 | S. cerevisiae deletion strains, locus YKL009W, strain mrt4, active compounds read low 0.962 | S. cerevisiae deletion strains, locus YKL068W, active compounds read low 1.01 | S. cerevisiae deletion strains, locus YKL085W, strain MDH1 (second series), active compounds read low 1 | S. cerevisiae deletion strains, locus YKL085W, strain MDH1, active compounds read low 1 | S. cerevisiae deletion strains, locus YKL160W, strain elf1, active compounds read low 0.991 | S. cerevisiae deletion strains, locus YKL190W, strain CNB1, active compounds read low 0.996 | S. cerevisiae deletion strains, locus YKR001C, strain vps1, active compounds read low 1.01 | S. cerevisiae deletion strains, locus YKR026C, strain gcn3, active compounds read low 0.989 | S. cerevisiae deletion strains, locus YKR091W, strain srl3, active compounds read low 0.986 | S. cerevisiae deletion strains, locus YLL001W, strain dnm1, active compounds read low 0.989 | S. cerevisiae deletion strains, locus YLL026W, active compounds read low 1 | S. cerevisiae deletion strains, locus YLL041C, strain sdh2, active compounds read low 1 | S. cerevisiae deletion strains, locus YLR027C, strain aat2, active compounds read low 0.999 | S. cerevisiae deletion strains, locus YLR039C, strain RIC1, active compounds read low 1.06 | S. cerevisiae deletion strains, locus YLR058C, strain SHM2, active compounds read low 1.02 | S. cerevisiae deletion strains, locus YLR102C, strain apc9, active compounds read low 1.02 | S. cerevisiae deletion strains, locus YLR221C, strain rsa3, active compounds read low 0.993 | S. cerevisiae deletion strains, locus YLR258W, strain gsy2, active compounds read low 0.994 | S. cerevisiae deletion strains, locus YLR262C, strain YPT6 (second series), active compounds read low 0.994 | S. cerevisiae deletion strains, locus YLR262C, strain YPT6, active compounds read low 1.07 | S. cerevisiae deletion strains, locus YLR268W, strain sec22, active compounds read low 1.01 | S. cerevisiae deletion strains, locus YLR320W, strain mms22, active compounds read low 1 | S. cerevisiae deletion strains, locus YLR330W, strain CHS5, active compounds read low 1.01 | S. cerevisiae deletion strains, locus YLR342W, strain FKS1, active compounds read low 0.999 | S. cerevisiae deletion strains, locus YLR357W, strain rsc2, active compounds read low 0.995 | S. cerevisiae deletion strains, locus YLR370C, strain arc18, active compounds read low 0.981 | S. cerevisiae deletion strains, locus YLR371W, strain rom2, active compounds read low 0.954 | S. cerevisiae deletion strains, locus YLR384C, strain iki3, active compounds read low 0.977 | S. cerevisiae deletion strains, locus YLR418C, strain cdc73, active compounds read low 1.02 | S. cerevisiae deletion strains, locus YML016C, strain PPZ1, active compounds read low 1.01 | S. cerevisiae deletion strains, locus YML032C, strain rad52, active compounds read low 1 | S. cerevisiae deletion strains, locus YML120C, strain ndi1, active compounds read low 0.991 | S. cerevisiae deletion strains, locus YML124C, strain tub3, active compounds read low 1.01 | S. cerevisiae deletion strains, locus YMR058W, strain fet3, active compounds read low 0.998 | S. cerevisiae deletion strains, locus YMR078C, strain ctf18, active compounds read low 1.03 | S. cerevisiae deletion strains, locus YMR125W, strain sto1, active compounds read low 0.98 | S. cerevisiae deletion strains, locus YMR129W, active compounds read low 0.989 | S. cerevisiae deletion strains, locus YMR205C, strain PFK2, active compounds read low 0.999 | S. cerevisiae deletion strains, locus YMR223W, strain ubp8, active compounds read low 1.02 | S. cerevisiae deletion strains, locus YMR231W, strain pep5, active compounds read low 0.987 | S. cerevisiae deletion strains, locus YMR307W, strain GAS1, active compounds read low 1.02 | S. cerevisiae deletion strains, locus YNL067W, strain RPL9B, active compounds read low 1.02 | S. cerevisiae deletion strains, locus YNL071W, strain lat1, active compounds read low 0.998 | S. cerevisiae deletion strains, locus YNL128W, strain TEP1, active compounds read low 1.02 | S. cerevisiae deletion strains, locus YNL153C, strain GIM3, active compounds read low 1.01 | S. cerevisiae deletion strains, locus YNL209W, strain ssb2, active compounds read low 1.01 | S. cerevisiae deletion strains, locus YNL233W, strain BNI4, active compounds read low 0.995 | S. cerevisiae deletion strains, locus YNL248C, strain rpa49, active compounds read low 0.964 | S. cerevisiae deletion strains, locus YNL250W, strain rad50, active compounds read low 1.03 | S. cerevisiae deletion strains, locus YNL271C, strain bni1, active compounds read low 1.03 | S. cerevisiae deletion strains, locus YNL298W, strain CLA4, active compounds read low 1.02 | S. cerevisiae deletion strains, locus YNL307C, strain MCK1, active compounds read low 1.03 | S. cerevisiae deletion strains, locus YNL322C, strain KRE1 (second series), active compounds read low 0.988 | S. cerevisiae deletion strains, locus YNR049C, strain mso1, active compounds read low 0.999 | S. cerevisiae deletion strains, locus YNR052C, strain pop2, active compounds read low 1 | S. cerevisiae deletion strains, locus YOL006C, strain TOP1, active compounds read low 1.13 | S. cerevisiae deletion strains, locus YOL012C, strain htz1 0.879 | S. cerevisiae deletion strains, locus YOL147C, strain pex11, active compounds read low 1.01 | S. cerevisiae deletion strains, locus YOR001W, strain rrp6, active compounds read low 1 | S. cerevisiae deletion strains, locus YOR061W, strain CKA2, active compounds read low 1.02 | S. cerevisiae deletion strains, locus YOR069W, strain VPS5, active compounds read low 1 | S. cerevisiae deletion strains, locus YOR070C, strain gyp1, active compounds read low 1 | S. cerevisiae deletion strains, locus YOR080W, strain dia2, active compounds read low 0.983 | S. cerevisiae deletion strains, locus YOR083W, strain WHI5, active compounds read low 0.994 | S. cerevisiae deletion strains, locus YOR106W, strain vam3, active compounds read low 0.996 | S. cerevisiae deletion strains, locus YOR136W, strain idh2, active compounds read low 1.03 | S. cerevisiae deletion strains, locus YOR144C, strain elg1, active compounds read low 1.02 | S. cerevisiae deletion strains, locus YOR184W, strain ser1, active compounds read low 1.03 | S. cerevisiae deletion strains, locus YOR265W, strain rbl2, active compounds read low 1 | S. cerevisiae deletion strains, locus YOR270C, strain vph1, active compounds read low 0.914 | S. cerevisiae deletion strains, locus YOR290C, strain snf2, active compounds read low 0.967 | S. cerevisiae deletion strains, locus YOR316C, strain cot1, active compounds read low 1.02 | S. cerevisiae deletion strains, locus YPL051W, strain arl3, active compounds read low 1 | S. cerevisiae deletion strains, locus YPL078C, strain atp4, active compounds read low 0.986 | S. cerevisiae deletion strains, locus YPL106C, strain sse1, active compounds read low 0.988 | S. cerevisiae deletion strains, locus YPL240C, strain hsp82, active compounds read low 0.983 | S. cerevisiae deletion strains, locus YPR119W, strain clb2, active compounds read low 1.01 | S. cerevisiae deletion strains, locus YPR141C, strain kar3, active compounds read low 1.03 | S. cerevisiae deletion strains, locus YPR163C, strain tif3, active compounds read low 1.03 | S. cerevisiae deletion strains, locus YPR167C, strain met16, active compounds read low 1.02 | S. cerevisiae deletion strains, strain wtn01, active compounds read low 1.02 | S. cerevisiae strains, strain wild type, active compounds read low 1.02

Source: PubChem BioAssay AID1159580 (chemical genetic matrix, 2015)
